Measured values reported in paper PMC13494018.
Unmarked numbers belong to inactive results. The rule behind the calls is not given here.

Target: VTCN1, Q7Z7D3
Sequence (Q7Z7D3 whole entry): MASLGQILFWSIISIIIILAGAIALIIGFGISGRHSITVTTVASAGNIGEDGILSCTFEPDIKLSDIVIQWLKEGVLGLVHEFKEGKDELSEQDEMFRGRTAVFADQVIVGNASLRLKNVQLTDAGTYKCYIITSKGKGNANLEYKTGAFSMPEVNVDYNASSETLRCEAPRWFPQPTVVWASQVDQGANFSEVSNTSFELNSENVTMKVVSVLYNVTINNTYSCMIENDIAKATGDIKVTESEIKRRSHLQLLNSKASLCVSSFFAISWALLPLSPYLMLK

Binder | binding in a display sort
design_608_fd41b8f9-4da9-4c78-93ec-aaa316ed4933_1100_dldesign_0_cycle1_af2pred (protein) ELAKEIEKFAEEAKERAKKGNPEEAREAYREFREKAKKIAEEDPSVAELASKKAAEVAEVAAEAIYKKLKE | not found
design_608_fd41b8f9-4da9-4c78-93ec-aaa316ed4933_1103_dldesign_0_cycle1_af2pred (protein) SPQAAADALRAAQRLLREAGARAEAAGAQEAADLLRQASFALAGTGADEALALIDAAAAAYPEVAPLLDEARAAARAYGELLN | not found
design_608_fd41b8f9-4da9-4c78-93ec-aaa316ed4933_1151_dldesign_0_cycle1_af2pred (protein) SMAEEEKKEKEKKKAETLALNAKGLEAIDKGDFTTAAKLYEKAAEVAPTEELKKRAEKGAKAMKKLEKAAKE | not found
design_608_fd41b8f9-4da9-4c78-93ec-aaa316ed4933_1306_dldesign_0_cycle1_af2pred (protein) GKEEAEKILKEAKAKLDALAKENPALAPLAAEAKERIEKKYKKAIEADEKDPKQGKAAAEALKEFAKNAVAAVEKKK | not found
design_608_fd41b8f9-4da9-4c78-93ec-aaa316ed4933_1350_dldesign_0_cycle1_af2pred (protein) SEAYKEFHEALQYATDAGYEYAKNPEEGKKELAKAEEHLKKAEELADPETAAKMREIYERRLAREKERAERLKKERN | not found
design_608_fd41b8f9-4da9-4c78-93ec-aaa316ed4933_1393_dldesign_0_cycle1_af2pred (protein) STVEEALAAAKKNIAAAKAAAAAGDFAAAAAALHEARENVSVIYANDKEKGEELRKEVTAVRAEIRAKEEAA | not found
design_608_fd41b8f9-4da9-4c78-93ec-aaa316ed4933_1401_dldesign_0_cycle1_af2pred (protein) MEEEAKKYVEYTKKKAEEAKKNAKKAKEAGASQEAIQLFIDAAQYYLLAASAAENSPKYLPYAKEETKKGEELLKKGKKLFEEE | not found
design_608_fd41b8f9-4da9-4c78-93ec-aaa316ed4933_1451_dldesign_0_cycle1_af2pred (protein) GSAAAAAAAAAAAIQAQQDKAMEYADEIYEKISKEVGKSTGIKVASDAFSYAMKTDFETGKKYGEEKEIKVIKEAKKK | not found
design_608_fd41b8f9-4da9-4c78-93ec-aaa316ed4933_1455_dldesign_0_cycle1_af2pred (protein) HMSELTKKTSDVISEAVKTSREAVKEAEKKDPALGEKLKEFYTKALLDAQDGDPFKGATELLKKAKADLAAVKAS | not found
design_608_fd41b8f9-4da9-4c78-93ec-aaa316ed4933_1483_dldesign_0_cycle1_af2pred (protein) METKRLSEAHRIAVRAAQAAGAAATTAAEKAAIAAAKFQAVDSDPEELIAILRATGAAFPKQAPHFDAAVAEIEKAIEEY | not found
design_608_fd41b8f9-4da9-4c78-93ec-aaa316ed4933_1539_dldesign_0_cycle1_af2pred (protein) SKRKEAARIAAEIVRRGHRIGAALARTIGPAAGAATEATLEELADLALEDPEKGRELGEAAVAAAEAAIAAARAA | not found
design_608_fd41b8f9-4da9-4c78-93ec-aaa316ed4933_1545_dldesign_0_cycle1_af2pred (protein) GSSVHKELADKLKKAIEEGEAAAKAGDVEKGKQIYADALGEVLGYPEASRQKLLDLPAKEGYEKAKKLLTNAYDGLSSLAKK | not found
design_608_fd41b8f9-4da9-4c78-93ec-aaa316ed4933_1632_dldesign_0_cycle1_af2pred (protein) EAEKKFKEAKKLASEAAEKLATLAAEAAFKGKEELAKEAREALKKLREKGKEAEKLYKEDPEKAAKVLKKAAEEALKKAEKLEKEL | not found
design_608_fd41b8f9-4da9-4c78-93ec-aaa316ed4933_1719_dldesign_0_cycle1_af2pred (protein) DGYEKGKAVAERFKEDAEKIGNTEAAAEGLELLAEQWKAYAEKNTPEEAKEANKAAKEFKEEAKKYKEKAKA | not found
design_608_fd41b8f9-4da9-4c78-93ec-aaa316ed4933_1756_dldesign_0_cycle1_af2pred (protein) AQKAVAEAAQAALIAKSAADVSKNIDAETLEEIAKEAKKAAEKAEKEAPEAKEVIEPAKKEAEKLEKIAKEKKA | not found
design_608_fd41b8f9-4da9-4c78-93ec-aaa316ed4933_1790_dldesign_0_cycle1_af2pred (protein) MEFIKEVSKKVHDTRFYLDSVALKASEEDRKKLEEMRKEVGELMLKAQKAYKEDPEEGKKLAEEALKKAEEAYKYAKSIEE | not found
design_608_fd41b8f9-4da9-4c78-93ec-aaa316ed4933_1798_dldesign_0_cycle1_af2pred (protein) NEAIKEAEKAAKEAKEAYKKAGEVSGETEKAERMIKRVEELLEAGKKDPSKAEKYKAQIEALRDHAKEVLKKAEAKKKA | not found
design_608_fd41b8f9-4da9-4c78-93ec-aaa316ed4933_1810_dldesign_0_cycle1_af2pred (protein) MEELKKVVEETKEYAKKLIESDGFSLVGKSAYEAAEKALKEGNLEKAKEIYEKTKKMYERAEEYEKLAEEREKKYL | not found
design_608_fd41b8f9-4da9-4c78-93ec-aaa316ed4933_1906_dldesign_0_cycle1_af2pred (protein) DVKKEAEKLRDKGKERAKRRLEDAKKISPQYAEAAYEALEQASKNAKKLAEKYPEAKEIYEELAKYFEEQAKKAKEIAE | not found

Binder | binding in a display sort
design_608_fd41b8f9-4da9-4c78-93ec-aaa316ed4933_1926_dldesign_0_cycle1_af2pred (protein) DAEEEAKKLKEEAEKKLKEIKQMAKDGTATVEEIEKERKEGIEALKKAAKLVPEKKEEYAKLAEEIVEAYSDAYYESLKKERE | not found
design_608_fd41b8f9-4da9-4c78-93ec-aaa316ed4933_1996_dldesign_0_cycle1_af2pred (protein) AEKAKELREQAEKLREEARKYAEYAPPEVVHELYQAAAESISYFNLAEKGEATEEQIKEGEEAFKKLKELTEEIKERAKKAEEEA | not found
design_608_fd41b8f9-4da9-4c78-93ec-aaa316ed4933_2157_dldesign_0_cycle1_af2pred (protein) SELEEEIKKLAKELNEAIMKLADLASPEETREAAKKALEAKKLAKEDPEKGLEKLKEALKETKKLLEKAEKEN | not found
design_608_fd41b8f9-4da9-4c78-93ec-aaa316ed4933_2160_dldesign_0_cycle1_af2pred (protein) MEEKAKKYLEAAKKAKKYAEYAAKIDKEAAEKAKEAAKLLEEAAKLYLEGADEEEIEKASKKAAEKLGEARFEYNVVKQKEKRK | not found
design_608_fd41b8f9-4da9-4c78-93ec-aaa316ed4933_2179_dldesign_0_cycle1_af2pred (protein) MKEEEAKKAIEEAKKAIKEAREVGKELAKKDPSKKAFVDEAAKKLHELREKLAEAESLLKKDPEKAKKLAEEVKKKAKEIKKELEKA | not found
design_608_fd41b8f9-4da9-4c78-93ec-aaa316ed4933_2202_dldesign_0_cycle1_af2pred (protein) DEYLKEAEKVYKETKKVIEEAKKKEKEEALKEIAKATQEATMKLTELAAEAAREGDKETAEKIRELRRELIEYATKVAEEVKAK | not found
design_608_fd41b8f9-4da9-4c78-93ec-aaa316ed4933_2208_dldesign_0_cycle1_af2pred (protein) AAAAAAKAKALADAAKKAAKEYVKYAKEEDPEKGRKLLYEDMKKAYALAKADPALAPAAKEIAKIAQEAFQEIADIIGEKK | not found
design_608_fd41b8f9-4da9-4c78-93ec-aaa316ed4933_2243_dldesign_0_cycle1_af2pred (protein) DEAKKEAAKAAQKAYEAIAEAEQAIRSGNAEELKKAAEEAKKAAKEAEKAAKKSKDKEVKEELKRVAKKAKEAAKKAKEAAKKLEA | not found
design_608_fd41b8f9-4da9-4c78-93ec-aaa316ed4933_2275_dldesign_0_cycle1_af2pred (protein) MEKVKEEAEKLREEAEKAAKAGDVKAVSEAAHKLAELAAEAERESEEAGKVAREALRELREEAKAALAKRAAAAAA | not found
design_608_fd41b8f9-4da9-4c78-93ec-aaa316ed4933_2334_dldesign_0_cycle1_af2pred (protein) MTPEEKQEMVKQAVELVKNAKGAFDALEAADLIIEAYEKDPEAGKQAIEAAKAEAEKKIKENPLLGKTALRMIENAEIAMKNLE | not found
design_608_fd41b8f9-4da9-4c78-93ec-aaa316ed4933_2353_dldesign_0_cycle1_af2pred (protein) SNKEEADLLRELARAAKAAGAALAALAAADPSEAARAAALKAEFSQALFDAADGKLNEAEIKAIIARMEAVAAAA | not found
design_608_fd41b8f9-4da9-4c78-93ec-aaa316ed4933_2397_dldesign_0_cycle1_af2pred (protein) RDKLLMYVAAVRGAARIAKDDPEKGKEALEIETEELVEVMAKASEEEAAEAKELAVAAAAEVDPEIAEWVRKFIEEKLKEKR | not found
design_608_fd41b8f9-4da9-4c78-93ec-aaa316ed4933_2418_dldesign_0_cycle1_af2pred (protein) NKLLKEAIEALKKGIEAAKKGDLMEAQAYFTEARFYAEKYAKENPEYKEKAEKAAELAKEAIKTNGTPEAIKLAEEARKLLEEI | not found
design_608_fd41b8f9-4da9-4c78-93ec-aaa316ed4933_2434_dldesign_0_cycle1_af2pred (protein) AAEEAIKKAKKIVEEAVKIMEEAGKKNPEYKEEFEKKNKKIKELLKEAEKLVKEGKKEEGIKTAVKAAHEAREAKAEAEWILRRN | not found
design_608_fd41b8f9-4da9-4c78-93ec-aaa316ed4933_2496_dldesign_0_cycle1_af2pred (protein) EEEVREEAERIRERAKEIAEKAKKLAEEAEKDPSKAKEAEEKSRKLAEELRELGERARELGDEEAARAAAEAAAVAHEARAEAYAIAN | not found
design_609_7ee6ce64-4629-41e8-bcb4-ba0da017284d_21_dldesign_0_cycle1_af2pred (protein) SLEEELNKKKTEELIEEGIKALKEYAEKGKLEEGKAIASKKVQEAFDLGYEEGREAARKVREAYDKLAKEIEKKKA | not found
design_609_7ee6ce64-4629-41e8-bcb4-ba0da017284d_81_dldesign_0_cycle1_af2pred (protein) SKALADALRAAQRALRALGRRAAALDPALAAEVTAALFAVYDQSTAEAAKAAADAAVAAATARIAALEAAA | not found
design_609_7ee6ce64-4629-41e8-bcb4-ba0da017284d_91_dldesign_0_cycle1_af2pred (protein) SDLENNKKALQYAEAAAEAAEFGSLKAAQGLLKKAAELATDEETKKLLLEAAEKEDLKELLKLAKEAAKKLKKNVE | not found
design_609_7ee6ce64-4629-41e8-bcb4-ba0da017284d_97_dldesign_0_cycle1_af2pred (protein) NKLEEAKKAVKKLKELAKKAKEVAKDLKKTEELVKKAEEEYKKAIKLAREAAKEGDEETKKEAKKLAEEAHEAYNEALLALVKARE | not found
